Screening results as filed in PubChem BioAssay.
Many of the other results were omitted from the sample, so hits are more common in it than they were.
HT1080-NT tox: kills 2HG-producing HT-1080-NT fibrosarcoma cells; HT-1080-NT fibrosarcoma viability, CellTiter-Glo ATP luminescence, 48 h; Potency, µM (top dose mostly 46.1 µM), for inactives: at the top dose activity, negative = less viability, usual class: cytotoxic; actives 1.6% (n = 360,000); AID 686970;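 further: NT is the 2HG producing partner of a matched IDH1 knockdown line; potency means the concentration at half of the fitted maximal effect; 0% = DMSO-treated cells and -100% = media-only wells without cells; nearly all actives have a fitted effect of over 55% in size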
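Viability by CellTiter-Glo luminescence after 48 h compound exposure at 37C of HT-1080-NT cells (750/well, RPMI, 5% FBS). % activity scaled between DMSO wells and medium-only wells, then curve-fitted and categorized by curve class.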
HT1080 IDH1KD tx: HT-1080 IDH1 knockdown cell toxicity (counter line) | HT-1080 IDH1 knockdown viability, ATP luminescence, 48 h | Potency, µM (doses to about 46.1 µM), inactives show top-dose activity, negative = toxicity, hits mostly cytotoxic | actives 2% (n = 360,000) | AID 686971;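 further: potency means the concentration at half of the fitted maximal effect; 0% = DMSO wells and -100% = cell-free medium wells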
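In this qHTS, HT-1080 cells depleted of IDH1 are exposed for 48 h at 37 °C to compound titrations. Toxicity is scored from CellTiter-Glo luminescence, with DMSO as full viability and medium alone as none.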
IL1B secr inh: inhibitors of inflammasome signaling (IL-1 beta secretion) | activity change, % at 57.5 µM | THP-1 LPS/ATP IL-1B secretion, AlphaLISA, 16 h; hits give low values | AID 743279 | actives 4.7% (n = 360,000); in the data active means activity change below about -50%; inconclusive means mostly about -30% to -49%
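THP-1 cells pretreated 1 hr with compounds (up to 57.5 uM final), then stimulated with LPS (250 ng/mL final) plus ATP (1.25 mM final); secreted IL-1B measured by AlphaLISA after 16 hr, decreased signal indicating inhibition.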
DT40 TDP1 CPT: DT40-hTDP1 cell growth loss with CPT | actives 12% (n = 420,000) | chicken DT40 Tdp1-/-;hTDP1 cells + 20 nM CPT, ATP luminescence, 48 h | Potency, µM (series often up to 46.2 µM), for the others: at the highest dose activity change, negative = growth inhibition, actives largely listed as inhibitors; further: potency means the concentration at half of the fitted maximal effect; nearly all actives have a fitted effect of over 55% in size
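Chicken DT40 Tdp1-/- cells complemented with human TDP1, 400 cells/well, exposed to compounds plus 20 nM camptothecin for at least 48 h at 37 C; viability read as ATP content by CellTiter-Glo luminescence.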
DT40 TDP1 no CPT: qHTS for Inhibitors of human tyrosyl-DNA phosphodiesterase 1 (TDP1): qHTS in cells in absence of CPT. Potency, µM (highest dose often 46.2 µM), for inactives: at the top dose activity change, negative = growth inhibition, most hits filed as inhibitors. DT40 Tdp1-/- hTDP1 cells, no CPT, ATP luminescence, 48 h. actives 15% (n = 420,000); further: potency means the concentration at half of the fitted maximal effect; nearly all actives have a fitted effect of over 55% in size
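Compound effects on proliferation are scored in DT40 Tdp1-/-;hTDP1 cells in the absence of CPT. ATP levels (CellTiter-Glo luminescence) are recorded after a ≥48 hr, 37 °C incubation.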
12-LOX inh: inhibitors of human 12S-lipoxygenase ALOX12; AID 1671190; purified 12hLO, xylenol orange hydroperoxide absorbance; Potency, µM (doses to about 108 µM), for inactives: at the top dose activity change, negative = inhibition, hits mostly inhibitors; actives 1.1% (n = 580,000); P18054; further: potency means the concentration at half of the fitted maximal effect
Target sequence (P18054 whole entry, looked up): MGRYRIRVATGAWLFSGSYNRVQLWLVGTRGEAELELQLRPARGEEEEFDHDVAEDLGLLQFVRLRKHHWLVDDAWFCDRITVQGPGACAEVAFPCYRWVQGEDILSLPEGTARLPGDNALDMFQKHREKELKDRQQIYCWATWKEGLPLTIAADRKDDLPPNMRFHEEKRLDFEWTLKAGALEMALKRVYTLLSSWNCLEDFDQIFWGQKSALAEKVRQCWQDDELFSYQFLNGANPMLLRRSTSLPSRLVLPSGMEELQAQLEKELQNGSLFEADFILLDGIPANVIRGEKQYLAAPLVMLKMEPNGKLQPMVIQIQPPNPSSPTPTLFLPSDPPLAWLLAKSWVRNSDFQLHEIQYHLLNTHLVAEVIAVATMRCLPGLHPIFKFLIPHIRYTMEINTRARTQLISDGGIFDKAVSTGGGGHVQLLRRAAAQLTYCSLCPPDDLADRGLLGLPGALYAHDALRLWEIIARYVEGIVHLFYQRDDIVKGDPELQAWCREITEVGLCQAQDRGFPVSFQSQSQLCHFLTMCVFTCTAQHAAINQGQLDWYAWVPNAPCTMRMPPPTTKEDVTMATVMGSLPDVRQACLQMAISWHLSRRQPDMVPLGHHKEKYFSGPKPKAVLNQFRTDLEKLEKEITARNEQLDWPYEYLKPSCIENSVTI
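Purified human 12hLO at 150 nM in 25 mM Hepes, 0.01% Triton X-100, pH 7.0, preincubated 15 min at room temperature with compound. Reaction started with 40 uM arachidonic acid, 30 min at room temperature. Hydroperoxide measured by Fe-xylenol orange, 573/405 nm absorbance ratio.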
* = called active by the depositor; i = inactive; ? = inconclusive; nt = no result shown; ! = not confirmed by another sample; [ ] = dose if it differs, or a comment. Unless noted, the call rests on the fitted dose curve; in most records, active means well fitted curve in the direction sought with a large enough effect; inconclusive means small, poorly fitted or top-dose-only effect, or another doubt; inactive means no such curve, though single readings can be large; an effect the other way counts as inactive or inconclusive. Unless noted, on the % scale 0 is the no-effect control and ±100 the full control effect.

SMILES	HT1080-NT tox	HT1080 IDH1KD tx	IL1B secr inh	DT40 TDP1 CPT	DT40 TDP1 no CPT	12-LOX inh
Cc1cc(NC(=O)c2nc3ccccc3nc2N2CCN(C)CC2)ccc1Br	nt	nt	nt	nt	nt	3%
COc1ccc(CCC(=O)N2CCN(c3ccc([N+](=O)[O-])cc3)CC2)cc1OC	0%	-9%	?	?	15µM*	-11%
C=CCOc1ccc(C(c2c(C(=O)O)[nH]c3ccccc23)c2c(C(=O)O)[nH]c3ccccc23)cc1	-6%	0%	39	12%	-8%	28µM*
COc1ccc(-c2noc([C@@H]3CCCN3C(=O)c3cccc(F)c3)n2)cc1OC	nt	nt	nt	nt	nt	29%
COc1ccc(-c2ocnc2C(=O)Nc2ccccc2F)cc1	nt	nt	nt	nt	nt	-15%
Cc1ccc(S(=O)(=O)N[C@@H](C)CO)cc1	30%	17%	-4	2%	0%	-23%
Cc1noc2ncnc(N3CCCC(C(=O)Nc4cc(F)ccc4F)C3)c12 (stereo not given)	nt	nt	nt	13µM*	12µM*	-5%
O=C(Nc1ccc(S(=O)(=O)N2CCCCC2c2cccnc2)cc1)c1c(F)cccc1F (stereo not given)	13%	2%	-10	?	?	-13%
CCC(Sc1ncnc2sc3c(c12)CCCC3)C(=O)OCC(C)C (stereo not given)	nt	nt	nt	26µM*	?	-11%
COc1ccc(S(=O)(=O)n2nc(-c3ccc(Cl)cc3)cc2N)cc1OC	-19%	?	-2	?	?	-15%
O=C(Nc1ccccc1)[C@@H]1CC=C[C@@H]2CCN(Cc3ccccc3)C(=O)[C@@H]21	0%	15%	-7	?	22µM*!	-1%
Cc1cc(C(=O)NC2CCCc3c2cnn3-c2ccc(C)c(C)c2)nc(C)n1 (stereo not given)	-1%	-19%	24	?	16µM*	0%
CCOc1ccc(C(=O)NC(=S)Nc2ncccc2C)cc1[N+](=O)[O-]	3%	2%	31	?	?	-12%
COc1ccc(C(=O)NCCn2cc(SCC(=O)NCCc3ccc(OC)c(OC)c3)c3ccccc32)cc1	nt	nt	nt	18µM*	16µM*	-10%
Fc1ccccc1COc1ccccc1CNCC1CCNCC1	nt	nt	nt	nt	nt	0%
CCS(=O)(=O)c1ccc2oc([C@H]3CCN(Cc4ccc(OC)cc4)C3)nc2c1	nt	nt	nt	nt	nt	1%[176 µM]
Cc1ccc(-n2ncc3c(SCc4cccc(C)c4)ncnc32)cc1	?	?	15	-24%	-29%	-21%
COc1ccc(C=CC(=O)c2ccc(OCc3ccccc3)c(OC)c2)cc1OC	-14%	?	-6	26µM*	18µM*	-4%
CCOC(=O)c1cnc2oc3ccccc3n2c1=O	2%	0%	27	0%	4%	2%
COc1ccc(CN2CCN(c3ccccc3OC)CC2)cc1OC	-3%	-12%	-19	-22%	-29%	?
CC(=O)N1CC(C)Sc2ccc(S(=O)(=O)NCCc3ccc(C)cc3)cc21 (stereo not given)	6%	-13%	-9	18µM*	7.3µM*	0%
COc1ccccc1NC(=O)Nc1nc(CC(=O)Nc2cccc(F)c2)cs1	-4%	-5%	-9	?	?	-10%
O=C(NCC(c1cccnc1)N1CCOCC1)C1CCCCC1 (stereo not given)	2%	0%	7	17%	-5%	29%
COc1ccc(NC(=O)CC2C(=O)N(c3ccccc3)C(=O)N2CCC2=CCCCC2)cc1 (stereo not given)	nt	nt	nt	?	?	5%
O=C(c1ccc(=O)oc1)N1CCCc2ccccc21	5%	-4%	27	?	16µM*	?
CC(=O)OCC(=O)C1(O)CCC2C3CCC4=CC(=O)CCC4(C)C3(F)C(O)CC21C (stereo not given)	19%	?	-53*	-5%	-21%	11%
COc1cc(-c2cc(NC=O)c3ncc(-c4ccccc4)n3c2)cc(OC)c1OC	?	?	nt	?	?	1%
